Test results: PubChem BioAssay (NCI)
Compounds without any hit were thinned out: in the full panel of roughly 79,000, 15% have a hit. Calls of active or inactive are those of the source. Cut-off read from the data, not from the text of the source: active = growth inhibition above about 70%; inactive = the rest.

Tests used:
[1] = NCI Yeast Anticancer Drug Screen. Data for the rad50 strain (AID 155);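 note: 0% = growth of vehicle-only cultures of the same strain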; conditions: S. cerevisiae rad50 strain growth inhibition, stronger effect = higher value
In short: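 Yeast carrying a defined DNA repair defect were exposed to test compounds, and growth was compared with vehicle-treated controls to give percent inhibition.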

[2] = NCI Yeast Anticancer Drug Screen. Data for the mec2-1 strain (AID 157); conditions: S. cerevisiae mec2-1 strain, stronger effect = higher value
In short: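 Each compound was tested on mec2-1 yeast, a strain altered in DNA damage repair or cell cycle control. Growth inhibition is reported relative to vehicle.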

[3] = NCI Yeast Anticancer Drug Screen. Data for the sgs1 mgt1 strain (AID 161);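 note: 0% = growth of cultures given vehicle only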; conditions: S. cerevisiae sgs1 mgt1 strain, stronger effect = higher value
In short: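 Genetically altered yeast, compound exposure, growth inhibition relative to vehicle.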

[4] = NCI Yeast Anticancer Drug Screen. Data for the cln2 rad14 strain (AID 165);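 note: 0% = growth equal to vehicle treated cultures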; conditions: S. cerevisiae cln2 rad14 strain, stronger effect = higher value
In short: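 Test compounds were added to cln2 rad14 yeast cultures; inhibition of growth was then determined by comparison with vehicle treatment.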

[5] = NCI Yeast Anticancer Drug Screen. Data for the bub3 strain (AID 167); conditions: S. cerevisiae bub3 mutant strain, stronger effect = higher value
In short: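 Compounds were applied to a genetically altered yeast strain carrying a cell-cycle control defect. Growth inhibition was scored against vehicle-treated controls.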

[6] = NCI Yeast Anticancer Drug Screen. Data for the mlh1 rad18 strain (AID 175); conditions: S. cerevisiae mlh1 rad18 strain growth inhibition, stronger effect = higher value
In short: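 Inhibition values reflect reduced growth of mutant yeast versus vehicle-treated controls following compound exposure; the mutations affect DNA damage repair.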

[7] = at 5.0 µM (retest, dose inferred, filed as 0.5)
[8] = at 50.0 µM (retest, dose inferred, filed as 5.0)

Measured: growth inhibition

Oc1c(Cl)cc(Cl)cc1C=Nc1cc(C(F)(F)F)ccc1Cl
active: [1]; [7] 76% | [1]; [8] 100% | [1]; at 50.0 µM 91.8% | [2]; [8] 99% | [2]; at 50.0 µM 74.4% | [3]; [8] 100% | [3]; at 50.0 µM 91.7% | [4]; [8] 76% | [5]; at 50.0 µM 77.4% | [6]; [8] 99% | [6]; at 50.0 µM 85.9%
inactive: [2]; [7] 50% | [3]; [7] 46% | [4]; [7] 8% | [4]; at 50.0 µM 55.1% | [5]; [7] 5% | [5]; [8] 50% | [6]; [7] 50%

CC(=O)CC1CCC(=O)/C=C/C(=O)OC(CC(C)=O)CCC(=O)/C=C/C(=O)O1 (configuration not stated)
inactive: [1]; [7] 20% | [1]; [8] 38% | [1]; at 50.0 µM 16.3% | [2]; [7] 14% | [2]; [8] 47% | [2]; at 50.0 µM -13.5% | [3]; [7] 11% | [3]; [8] 42% | [3]; at 50.0 µM -6.3% | [4]; [7] 5% | [4]; [8] 27% | [4]; at 50.0 µM 23.1% | [5]; [7] 9% | [5]; at 50.0 µM -17.1% | [6]; [7] 17% | [6]; [8] 56% | [6]; at 50.0 µM -81.7%
active: [5]; [8] 82%

O=C1Oc2ccccc2C(=O)/C1=C/N1C(=O)/C(=C/c2ccccc2)NC1=S
inactive: [1]; [7] -23% | [1]; [8] 31% | [1]; at 50.0 µM 66.7% | [2]; [7] -25% | [2]; [8] 27% | [2]; at 50.0 µM 43.3% | [3]; [7] -15% | [3]; [8] 42% | [4]; [7] 4% | [4]; [8] 37% | [4]; at 50.0 µM 60.6% | [5]; [7] -6% | [5]; [8] 45% | [5]; at 50.0 µM 53.5% | [6]; [7] -33% | [6]; [8] 40% | [6]; at 50.0 µM 54%
active: [3]; at 50.0 µM 71.7%

Cc1nn(C(=O)c2ccccc2O)c2c1C(c1ccco1)SC(N)=N2 (configuration not stated)
inactive: [1]; [7] -6% | [1]; [8] 65% | [1]; at 50.0 µM 67.5% | [2]; [7] 11% | [2]; [8] 59% | [2]; at 50.0 µM 38.8% | [3]; [7] 8% | [3]; [8] 64% | [3]; at 50.0 µM 57% | [4]; [7] 10% | [4]; [8] 52% | [4]; at 50.0 µM 43.6% | [5]; [7] 7% | [5]; at 50.0 µM 69% | [6]; [7] 11% | [6]; at 50.0 µM 59.3%
active: [5]; [8] 86% | [6]; [8] 86%

O=C(NC1CCN(Cc2ccccc2)CC1)c1cccc(I)c1
inactive: [1]; [7] 49% | [1]; [8] 68% | [1]; at 50.0 µM 51.7% | [2]; [7] 39% | [2]; [8] 64% | [2]; at 50.0 µM 58% | [3]; [7] 57% | [5]; [7] 62% | [5]; [8] 65% | [6]; [8] 59% | [6]; at 50.0 µM 67.5%
active: [3]; [8] 73% | [3]; at 50.0 µM 81% | [4]; [7] 84% | [4]; [8] 88% | [4]; at 50.0 µM 82.2% | [5]; at 50.0 µM 70% | [6]; [7] 73%

N=Nc1c(OC(=O)Nc2cccc(Cl)c2)[nH]c2ccccc12
inactive: [1]; [7] 36% | [2]; [7] 14% | [3]; [7] 28% | [4]; [7] 15% | [5]; [7] 1% | [6]; [7] 33%
active: [1]; [8] 99% | [1]; at 50.0 µM 98.7% | [2]; [8] 99% | [2]; at 50.0 µM 98.8% | [3]; [8] 99% | [3]; at 50.0 µM 99% | [4]; [8] 99% | [4]; at 50.0 µM 98.2% | [5]; [8] 99% | [5]; at 50.0 µM 98.4% | [6]; [8] 99% | [6]; at 50.0 µM 99.1%

Cc1ccc(NC(=O)CC2SC(=Nc3ccc(Cl)cc3)NC2=O)cc1C (configuration not stated)
inactive: [1]; [8] -11% | [2]; [7] 57% | [2]; [8] 5% | [3]; [7] 65% | [3]; [8] 0% | [4]; [7] 41% | [4]; [8] 18% | [5]; [8] 11% | [6]; [7] 31% | [6]; [8] 12%
active: [1]; [7] 79% | [1]; at 50.0 µM 99.2% | [2]; at 50.0 µM 99.5% | [3]; at 50.0 µM 99.3% | [4]; at 50.0 µM 98.3% | [5]; [7] 89% | [5]; at 50.0 µM 99.1% | [6]; at 50.0 µM 99.2%

Nc1cc2c(nc3c4ccccc4c(N)cc3[n+]2-c2cccc3ccccc23)c2ccccc12 (tested in a mixture with another compound)
active: [1]; [7] 95% | [1]; [8] 92% | [1]; at 50.0 µM 89.4% | [2]; [8] 92% | [2]; at 50.0 µM 90.2% | [3]; [8] 94% | [3]; at 50.0 µM 89.2% | [4]; [8] 89% | [4]; at 50.0 µM 84.5% | [5]; [8] 91% | [5]; at 50.0 µM 84.8% | [6]; [7] 79% | [6]; [8] 91% | [6]; at 50.0 µM 89.8%
inactive: [2]; [7] 62% | [3]; [7] 59% | [4]; [7] 31% | [5]; [7] 61%

Nc1ccc2c(SCc3ccc([N+](=O)[O-])cc3)c3ccccc3nc2c1
inactive: [3]; [7] 40%
active: [1]; [7] 86% | [1]; [8] 84% | [1]; at 50.0 µM 73.5% | [2]; [7] 98% | [2]; [8] 94% | [2]; at 50.0 µM 87.7% | [3]; [8] 94% | [3]; at 50.0 µM 88.8% | [4]; [7] 90% | [4]; [8] 93% | [4]; at 50.0 µM 84.5% | [5]; [7] 97% | [5]; [8] 94% | [5]; at 50.0 µM 84.2% | [6]; [7] 96% | [6]; [8] 93% | [6]; at 50.0 µM 83.9%
